Screening data from PubChem BioAssay.
Hits are enriched below; roughly 27% of the tested compounds scored in any of these assays.
CYP2C9 inh: blocks human cytochrome P450 2C9. CYP2C9 Supersomes, luciferin-H conversion, luminescence. AID 777. hit rate 20% among 96,000. inhibition, % at 5 µM;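 active means blocking of liver enzyme CYP2C9 beyond about 50% at 5 µM, limit read from the data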
Cav32 inh: human Cav3.2 channel inhibition, primary screen; O95180; Cav3.2-expressing cells, Fluo-4 calcium fluorescence FDSS; active compounds read low; B-score at 10 µM; hit rate 4% among 100,000; AID 449739;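 active means single-dose well whose peak fluorescence ratio is a statistical outlier from its plate by either plate-standardised score or position-corrected B-score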
CYP2C9 act: activators of human CYP2C9. P11712. recombinant CYP2C9, luciferin-H conversion, luminescence; active compounds read high; factor 1 = untreated enzyme, 0 = blocked. activation factor at 5 µM. hit rate 1.4% among 96,000. AID 1024;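 active means activation factor of 2 or more for CYP2C9 at a 5 µM dose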;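 further: 0 = sulfaphenazole-blocked wells and 1 = vehicle-only wells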
CYP2C19 inh: human CYP2C19 inhibition; P33261; inhibition, % at 5 µM; hit rate 21% among 96,000; CYP2C19 Supersomes, luciferin-H EGE luminescence, 30 min;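 active means CYP2C19 inhibition above a set limit at 5 µM in the primary screen, cut at about 50% in these data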;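 further: plate controls were negative control wells for no effect and 2.5 mM tranylcypromine positive control for full effect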
Target sequence (P33261 whole entry, looked up): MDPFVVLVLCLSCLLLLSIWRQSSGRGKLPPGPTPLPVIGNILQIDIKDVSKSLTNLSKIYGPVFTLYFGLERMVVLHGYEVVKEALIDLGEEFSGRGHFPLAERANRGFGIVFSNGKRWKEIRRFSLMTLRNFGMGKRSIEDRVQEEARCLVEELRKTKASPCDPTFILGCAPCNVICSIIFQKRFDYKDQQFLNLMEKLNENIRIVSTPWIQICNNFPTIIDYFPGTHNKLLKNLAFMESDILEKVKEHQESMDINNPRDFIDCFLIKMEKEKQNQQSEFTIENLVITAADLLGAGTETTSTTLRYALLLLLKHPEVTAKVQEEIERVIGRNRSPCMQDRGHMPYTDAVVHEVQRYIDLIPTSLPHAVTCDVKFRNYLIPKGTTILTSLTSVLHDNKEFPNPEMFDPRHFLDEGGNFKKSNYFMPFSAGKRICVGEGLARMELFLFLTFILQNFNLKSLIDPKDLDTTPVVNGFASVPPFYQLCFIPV
CYP2C19 act: cytochrome P450 2C19 (human) activation | 96,000 tested, under 10 active | recombinant CYP2C19, luciferin-H EGE luminescence; active compounds read high; 0 = fully inhibited enzyme, 1 = untreated enzyme | AID 1025 | activation factor at 5 µM;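 active means activation factor of at least 2 at 5 µM in the primary screen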;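 further: 0 = wells with 2.5 mM tranylcypromine and 1 = vehicle-only wells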
* marks the source's active call; other numbers are inactive results; · = not tested or not shown.

SMILES	CYP2C9 inh	Cav32 inh	CYP2C9 act	CYP2C19 inh	CYP2C19 act
Cc1ccc(C(=O)Nc2ccncc2)o1	38	0.3	0.6	73*	0.3
Cn1c(C(=O)NCc2cccs2)cc2oc3ccccc3c21	79*	·	0.2	51*	0.5
Cc1cc(=O)oc(C)c1C(=O)NCCCN1CCN(c2ccccc2F)CC1	64*	1	0.4	8	0.9
NC(=O)CC(NC(=O)Cc1ccc(Br)cc1)c1ccc(N2CCN(c3ccc(F)cc3)CC2)c([N+](=O)[O-])c1 (stereo not given)	·	0.97	·	·	·
CCN(Cc1cc2ccccc2[nH]c1=O)C(=O)C(C)C	1	0.48	1	-4	1
COc1ccccc1NC(=O)c1nn(-c2ccc(F)c(F)c2)ccc1=O	-30	1.1	1.3	-12	1.1
CCc1nn(-c2ccccc2)c(N)c1-c1ccc(OC)c(OC)c1	-68	-0.15	1.7	3	1
c1ccc2c(c1)c1ccccc1n2CN1CCOCC1	·	0.46	·	·	·
Cc1cc(C)c2c(n1)nn1c(C3CC3)cc(C(F)(F)F)nc21	·	-0.86	·	·	·
CCN1CCN(c2ncnc3c2sc2nc(N4CCOCC4)c4c(c23)CCC4)CC1	54*	·	0.5	73*	0.3
O=S(=O)(Nc1ccc(N2CCOCC2)cc1)c1ccccc1	84*	-0.34	0.2	99*	0
C=CCn1c(SCc2cccc3ccccc23)nnc1-c1cccnc1	-66	0.11	1.7	89*	0.1
COc1ccc(C(=O)Nc2ccc(-c3ccc(C)o3)cc2)cc1S(=O)(=O)N1CCOCC1	35	0.35	0.6	30	0.7
S=C(Nc1ccccc1)Nc1ccc(Cl)cc1Cl	26	-1.5	0.7	58*	0.4
COc1ccc(N2C(=O)C(Cl)=C(N3CCCC(C)C3)C2=O)cc1 (stereo not given)	85*	-3	0.2	84*	0.2
COCCn1c(SCC(=O)N2CCCc3ccccc32)nc2ccccc2c1=O	96*	-2.6	0	96*	0
Cc1cc(Cl)ccc1OC(C)C(=O)NCCCCc1ccccc1 (stereo not given)	56*	-1.2	0.4	45	0.6
O=C(CCc1ccc(S(=O)(=O)NC2CCCCC2)cc1)NCc1ccc(Cl)cc1	44	-0.74	0.6	21	0.8
Cc1sc(NC(=O)c2cccs2)nc1-c1ccccc1	4	-0.17	1	-6	1.1
CSc1ccc(CNc2ccccn2)cc1	14	-1.9	0.9	63*	0.4
Clc1ccc(-n2ncc3c(NCCCn4ccnc4)ncnc32)cc1	93*	0.68	0.1	95*	0.1
CCn1cc(C(=O)NCCC2=CCCCC2)c(=O)c2cc(S(=O)(=O)N(C)C)ccc21	·	-0.17	·	·	·
C=CCn1c(Cc2cccs2)nnc1SCC(=O)c1cccc(Br)c1	34	-3.6	0.7	62*	0.4
Cc1cccc(OCC2=NS(=O)(=O)c3ccccc3N2)c1	51*	0.45	0.5	30	0.7
O=C(c1ccc2c(=O)n(Cc3ccco3)c(=S)[nH]c2c1)N1CCN(Cc2ccccc2)CC1	70*	-6.6*	0.3	57*	0.4
SMILES	CYP2C9 inh	Cav32 inh	CYP2C9 act	CYP2C19 inh	CYP2C19 act
CCOC(=O)N1CCN(C(=O)Nc2ccc(Cl)cc2)CC1	-9	0.49	1.1	16	0.8
O=C(CN1C(=O)c2ccccc2S1(=O)=O)NCCC1=CCCCC1	·	1.8	·	·	·
O=C1CCCCC1Sc1nnc(Cc2cccs2)n1CCc1ccccc1 (stereo not given)	70*	-3.3	0.3	68*	0.3
Cc1noc(C)c1S(=O)(=O)N(CCc1ccccc1)Cc1ccccc1	76*	-4.7*	0.2	41	0.6
O=C1NC(c2ccco2)Nc2ccccc21 (stereo not given)	23	-1.6	0.8	5	1
O=C(Cc1csc(Nc2nc(=S)[nH]c3ccccc23)n1)NCc1ccc(Cl)cc1	83*	-0.4	0.2	56*	0.4
CCCc1ccc(C(=O)N2CCN(c3ccccc3OCC)CC2)cc1	76*	0.35	0.2	88*	0.1
Brc1ccc2[nH]c3c(N4CCc5ccccc5C4)ncnc3c2c1	92*	0.59	0.1	6	0.9
O=[N+]([O-])c1ccc(N2CCN(S(=O)(=O)c3ccccc3)CC2)cc1NCc1cccnc1	36	0.93	0.6	10	0.9
Cn1c(Sc2ccc(C(F)(F)F)cc2[N+](=O)[O-])nnc1-c1ccccc1	-100	0.91	2*	34	0.7
COCCn1nnnc1SCC(=O)c1ccc(F)cc1	·	0.83	·	·	·
COCCNc1nc2c(c(=O)n(Cc3ccc(OC)cc3)c(=O)n2C)n1C	-40	-0.21	1.4	-10	1.1
Cc1ccc(C(=O)N2CCCC2)cc1S(=O)(=O)Nc1ccccc1	31	-0.44	0.7	37	0.6
Cc1ccccc1C(=O)N1CCCN(C(=O)c2ccccc2C)CC1	4	1.7	1	58*	0.4
CCC(C)C(NC(=O)c1ccccc1NC(=O)c1ccco1)C(=O)NC1CCCCC1 (stereo not given)	42	-1.7	0.6	17	0.8
CCOP(=O)(c1ccc(N(C)C)cc1)C(O)c1ccc(Cl)cc1 (stereo not given)	-10	0.63	1.1	80*	0.2
CCCn1c(SCc2ccon2)nc2ccccc2c1=O	83*	-2.4	0.2	85*	0.1
COc1cc2c(cc1OC)C(c1ccc(-c3ccc(Cl)cc3Cl)o1)=NCC2	56*	·	0.4	29	0.7
O=C(c1cccc(Cl)c1)N1CCN(C2CCCCCC2)CC1	9	0.74	0.9	19	0.8
CCOC(=O)N1CCN(c2ccc(S(=O)(=O)N(Cc3ccccc3)Cc3ccccc3)cn2)CC1	48	0.64	0.5	4	1
O=C(CCc1ccccc1O)N/N=C/c1ccc(Sc2cccc3cccnc23)o1	99*	-1.8	0	49	0.5
COc1ccccc1NC(=O)Oc1ccc(C(C)=O)cc1	-17	-0.66	1.2	17	0.8
O=C(O)C1=C(C(=O)N2CCN(C(=O)c3ccco3)CC2)CCCC1	4	·	1	0	1
Cc1ccc(NCc2nnc(SC(C)C(=O)N/N=C/c3ccc(C)o3)n2-c2ccccc2)cc1 (stereo not given)	9	-1	0.9	29	0.7
CCN(CCCNS(=O)(=O)c1ccc2c(c1)oc(=O)n2C)c1cccc(C)c1	-27	-3	1.3	59*	0.4
Cc1ccc(NC2=NC(=S)N(CC#N)C23CCCCC3)cc1	·	-0.34	·	·	·
CC1(C)CC(=O)C=C(Nc2cc(-c3ccccc3)[nH]n2)C1	53*	0.96	0.5	14	0.9
COC(=O)c1ccc(NC(=O)CSc2ccccn2)cc1	54*	-0.12	0.5	82*	0.2
